# M18AAP inhibitor = PfM18AAP enzyme inhibition; recombinant PfM18AAP, H-Glu-NHMec fluorogenic cleavage; inhibition, % at 7.35 µM; actives 1.2% (n = 290,000); AID 1822;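 active means inhibition above the campaign mean inhibition over all tested compounds plus 3 SD, cut at about 28% in these data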;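 further: 0% = plate median of test compound wells and 100% = 2 mM ZnCl2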
# PfGluPho inh = PfG6PD (Plasmodium falciparum) enzyme inhibition; PfGluPho enzyme, NADPH resazurin-diaphorase fluorescence; inhibition, % at 20 µM; actives 0.78% (n = 350,000); AID 504690;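 active means inhibition reaching at least a set limit at 20 µM in the primary screen, cut at about 59% in these data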;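 further: 0% = DMSO wells with substrate and 100% = DMSO wells lacking glucose-6-phosphate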
# MBD2 inh = blocks human MBD2 binding to methylated DNA; Q9UBB5; TR-FRET, MBD2 binding to methylated oligonucleotide; inhibition, % at 4.4 µM; actives 0.31% (n = 370,000); AID 686964; in the data active means inhibition above about 13%
# PRMT1 inh = PRMT1 (human) inhibition, primary screen. Q99873. recombinant PRMT1, activity-based probe fluorescence polarization. inhibition, % at 2.79 µM. actives 1.3% (n = 370,000). AID 652257;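 active means inhibition above about 21% made by adding two undisclosed values, limit read from the data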
# UHRF1 MBD2 ctr = human UHRF1 methylated DNA binding inhibitors | AID 687016 | UHRF1 binding to methylated oligo, TR-FRET | actives 0.75% (n = 370,000) | inhibition, % at 4.4 µM; in the data active means inhibition above about 21%;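 further: UHRF1 SRA domain binding a hemimethylated CpG hairpin DNA probe; 0% = median of test compound wells and 100% = reference inhibitor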
# Target sequence (Q96T88 whole entry, looked up, the tested form may be a part): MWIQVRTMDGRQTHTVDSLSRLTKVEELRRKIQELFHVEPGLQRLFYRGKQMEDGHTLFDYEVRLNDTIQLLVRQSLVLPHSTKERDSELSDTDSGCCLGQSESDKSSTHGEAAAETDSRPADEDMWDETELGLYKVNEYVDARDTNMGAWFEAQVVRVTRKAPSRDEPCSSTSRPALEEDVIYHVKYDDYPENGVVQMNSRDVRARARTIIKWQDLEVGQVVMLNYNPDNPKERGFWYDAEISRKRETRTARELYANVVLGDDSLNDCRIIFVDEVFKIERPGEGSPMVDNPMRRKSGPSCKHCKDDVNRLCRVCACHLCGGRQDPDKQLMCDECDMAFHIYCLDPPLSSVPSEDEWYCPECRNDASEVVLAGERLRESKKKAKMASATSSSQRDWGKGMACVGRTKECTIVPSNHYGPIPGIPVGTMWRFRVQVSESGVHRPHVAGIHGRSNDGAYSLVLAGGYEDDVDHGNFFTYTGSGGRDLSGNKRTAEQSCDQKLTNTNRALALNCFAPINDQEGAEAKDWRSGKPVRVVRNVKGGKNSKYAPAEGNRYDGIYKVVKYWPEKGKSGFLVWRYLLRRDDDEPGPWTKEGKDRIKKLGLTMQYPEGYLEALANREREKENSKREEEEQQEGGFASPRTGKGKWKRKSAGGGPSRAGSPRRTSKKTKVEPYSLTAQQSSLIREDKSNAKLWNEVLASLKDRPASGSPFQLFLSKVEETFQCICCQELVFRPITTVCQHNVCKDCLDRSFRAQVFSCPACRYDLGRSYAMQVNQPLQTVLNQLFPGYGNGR
# PfG6PD confirm = confirmation of Plasmodium falciparum G6PD inhibitors. shares compounds with PfGluPho inh. recombinant PfGluPho, NADPH-diaphorase-resazurin fluorescence. inhibition, % at 20 µM. actives 34% (n = 2,400). AID 504753;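 active means inhibition of at least 50% at 20 µM in any single replicate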;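 further: 0% = DMSO with substrate and 100% = DMSO lacking glucose-6-phosphate substrate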
# Diaph ctr 10uM = counter-screen for P. falciparum G6PD inhibitors: diaphorase inhibitors, oxidizers; inhibition, % at 20 µM; shares compounds with PfGluPho inh; AID 504862; actives 39% (n = 820); diaphorase-coupled resazurin reduction, fluorescence, NADPH 10 uM;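 active means average inhibition reaching 50% or more with the compound at 20 µM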;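 further: resorufin red fluorescence formed as diaphorase reduces resazurin using NADPH; 0% = DMSO with enzyme and 100% = DMSO without enzyme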
# Diaph ctr 30uM = counter-screen for P. falciparum G6PD inhibitors: diaphorase inhibitors, oxidizers; shares compounds with PfGluPho inh; Diaphorase/resazurin coupled assay, resorufin fluorescence, 30 uM NADPH; inhibition, % at 20 µM; actives 29% (n = 820);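 active means inhibition averaging 50% or more, tested at 20 µM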;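 further: 0% = DMSO with enzyme and 100% = DMSO wells lacking diaphorase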
# * = called active by the depositor; · = no result shown. Most compounds without a hit are left out; they make up all but 3.3% or so of the library.
SMILES,M18AAP inhibitor,PfGluPho inh,MBD2 inh,PRMT1 inh,UHRF1 MBD2 ctr,PfG6PD confirm,others
O=c1ccn(-c2cccc(C(F)(F)F)c2)nc1-c1ccn(-c2ccccc2F)n1,5.3,103.7*,0.6,-0.7,-2.4,101.9*,Diaph ctr 10uM=96.5*;Diaph ctr 30uM=78.0*
O=C1NC[C@@H](CCCCN2C[C@H](Cc3ccccc3)N(Cc3ccccc3)C(=O)C2=O)N(CCc2ccccc2)C1=O,·,·,-7.1,-0.5,-0.1,·,
O=c1c2cc(F)ccc2sn1-c1ccc(F)cc1,·,112.5*,·,·,·,106.4*,Diaph ctr 10uM=-12.1;Diaph ctr 30uM=-12.9
CCc1nnc(N/N=C/c2ccc(O)c(OC)c2)n1N,-1.2,71.7*,-3.4,0.3,3.1,24.0,
O=C(O)CCc1nc(-c2ccccc2)c(-c2ccccc2)o1,15.0,·,·,·,·,·,
Cc1ccc(-c2nc3ncccn3c2NC(=O)c2ccccc2)cc1,·,·,4.8,1.2,0.5,·,
CCc1nnc(NC(=O)COc2ccc3c(c2)OCO3)s1,1.2,7.6,-0.6,-2.8,-0.1,·,
C/C(=N\Nc1cccc([N+](=O)[O-])c1)c1cc(F)ccc1O,-3.6,83.8*,-0.7,-2.5,1.6,16.1,
COC(=O)CCCC1=CC2=CC(=O)C(C)(OC(=O)c3cccs3)C(=O)C2=CN1CCc1ccccn1 (stereo not drawn),·,70.2*,-8.9,4.8,-5.6,22.9,
O=C(N(c1ccccn1)c1ccccn1)C12CC3CC(CC(C3)C1)C2,0.6,8.9,0.7,-6.6,1.3,·,
c1ccc(SSc2ccccn2)nc1,·,68.0*,·,·,·,57.7*,Diaph ctr 10uM=-23.6;Diaph ctr 30uM=-26.8
O=C(Nc1ccccc1C(=O)N/N=C/c1ccco1)c1ccccc1Cl,-1.4,69.6*,-3.4,1.5,0.6,51.5*,Diaph ctr 10uM=51.6*;Diaph ctr 30uM=38.9
CC(=O)c1ccc(NC(=S)NCCc2ccc(S(N)(=O)=O)cc2)cc1,0.0,-15.3,2.4,-1.7,-0.8,·,
C=CCSc1nnc(NC(=O)c2ccc3c(c2)OCCO3)s1,·,98.7*,-3.1,-4.6,-1.5,30.7,
COc1ccccc1/C=N\NC(=O)c1c(C)nc2ccc(Cl)cn12,2.5,49.4,-3.5,-0.6,-3.2,23.4,
Cc1cc(C)c(S(=O)(=O)/N=C2/C=C(SCC(=O)O)C(=O)c3ccccc32)cc1C,-13.1,106.5*,·,·,·,94.8*,Diaph ctr 10uM=48.4;Diaph ctr 30uM=36.4
Cc1ccccc1OCC(=O)N/N=C/c1cn(C)c2ccccc12,3.2,64.1*,-2.9,0.9,-1.3,24.1,
COc1ccc(NC(=S)NCCCc2ccccc2)cc1,12.1,-0.8,3.3,2.1,3.7,·,
COc1ccccc1OCCCn1cc(C#N)c2ccccc21,5.3,113.0*,0.9,-2.5,-2.6,69.2*,Diaph ctr 10uM=64.6*;Diaph ctr 30uM=57.7*
Cc1ccc(-c2c(C(=O)N/N=C/c3cccs3)nnn2-c2nonc2N)cc1,0.3,80.7*,·,·,·,69.4*,Diaph ctr 10uM=61.1*;Diaph ctr 30uM=48.4
CC1CCc2[nH]c3ccc(C(=O)N(C)CC(=O)Nc4ccccc4C(F)(F)F)cc3c2C1 (stereo not drawn),·,109.8*,1.6,2.0,1.3,63.2*,Diaph ctr 10uM=52.7*;Diaph ctr 30uM=34.4
COC(=O)c1c(NC(=O)c2ccc(C)cc2)csc1C,-12.6,42.1,2.1,-1.0,-1.8,·,
COc1ccc(CN2CCC(N3CCC(C(=O)N4CCOCC4)CC3)CC2)c(F)c1,13.7,-11.9,-2.5,-2.7,0.1,·,
Cc1ccc(NC(=O)NC(=O)CN2CCN(c3ccc(O)cc3)CC2)c(C)c1,30.4*,72.2*,-3.4,13.6,0.3,39.8,
Cc1cccc(CNC(=O)c2ccc3c(c2)N(C)CCS3)c1,1.8,70.8*,-0.8,-1.4,-0.7,-20.2,
SMILES,M18AAP inhibitor,PfGluPho inh,MBD2 inh,PRMT1 inh,UHRF1 MBD2 ctr,PfG6PD confirm,others
Cc1nn(C(=O)CCCn2cc([N+](=O)[O-])cn2)c(C)c1Cl,3.1,14.1,0.4,0.0,-1.1,·,
CC1(C)OC(C)(C)C(=N/O)/C1=N\N,·,·,-4.1,0.5,3.9,·,
CCCC(C(=O)NC1CCCC1)N(Cc1ccccc1)C(=O)c1snc(C(N)=O)c1N (stereo not drawn),-4.9,-3.5,1.9,-2.1,-0.3,·,
Cc1ccc2nc(NNC(=O)c3ccc4c(c3)OCCO4)sc2c1,16.6,30.6,-4.9,8.2,-1.9,·,
Cc1ccc(O)c(Nc2nc(-c3ccccc3)nc3ccccc23)c1,-8.2,-0.1,2.2,-1.8,-3.5,·,
Cc1ccc(S(=O)(=O)N2CCN=C2SCc2ccccc2)cc1,-12.7,68.7*,-0.2,-1.1,-0.5,23.7,
O=C(CCCC(=O)NN=Cc1ccccc1Cl)NN=Cc1ccccc1Cl,·,85.8*,1.2,-1.2,-4.1,41.6,
CCOC(=O)N1CCN(C(=O)C[C@@H]2C(=O)N(Cc3ccc(OC)cc3)/C3=C/CCCCC[C@@]32C(=O)OCC)CC1,·,·,-2.6,-2.5,-0.7,·,
O=C1CSc2ccc(C(=O)N3CCCC(C(=O)N4CCCCC4)C3)cc2N1 (stereo not drawn),·,·,8.5,8.1,2.5,·,
Nc1ccc(C(=O)Oc2ccc([N+](=O)[O-])cc2)cc1,6.0,-5.1,2.4,10.1,5.4,·,
COc1ccc(-n2c(C)cc(C(=O)NC3CCCCC3)c2C)cc1,-8.2,70.6*,4.7,-2.4,5.9,38.2,
NC(=O)c1c(NC(=O)CCCn2cnc([N+](=O)[O-])n2)sc2c1CCCC2,17.8,75.8*,1.0,17.3,0.4,42.3,
Cc1nn(C)c(C(=O)N/N=C/c2cccc3ccccc23)c1Cl,2.4,76.1*,-7.0,-0.4,-4.4,38.8,
O=C(NC1CCCCC1)O[C@H]1CC[C@@]23CCCN2C(=O)CCC[C@H]3C1,·,·,0.6,-1.8,-0.8,·,
S=c1nc2[nH]c3ccccc3c2n[nH]1,·,66.4*,0.9,7.0,-0.2,10.4,
O=C(Nc1sc2c(c1C(=O)O)CCC2)c1cccc(Cl)c1,-2.1,62.4*,1.1,1.3,-0.9,35.0,
CCOc1ccccc1-n1c(=S)sc2c(=O)n(-c3ccccc3)c(=S)[nH]c21,4.8,73.0*,-2.3,78.0*,-0.9,-5.3,
CC(C)C[C@H](NC1(C(=O)NC2CCCCC2)CCOCC1)C(=O)NCC(c1ccccc1)c1ccccc1,·,·,-2.1,2.9,2.8,·,
O=C(CN1CCCCCC1)Nc1cccc([N+](=O)[O-])c1,0.9,3.2,-3.5,-3.1,0.2,·,
Cc1ccccc1NC(=O)c1c(C)[nH]c(=S)c(C#N)c1-c1ccc(Cl)cc1,9.0,30.3,-0.2,13.0,-1.1,·,
Cn1c(C(=O)NCCCN2CCCCCC2)cc2c(=O)n(C)c3ccccc3c21,8.7,60.0*,5.1,0.9,2.8,-2.4,

# Screening data as filed in PubChem BioAssay.
